Hit rate of the full screen: of about 360,000 compounds, about 4,600 (1.3%) were called active. For the sample, actives were picked, then their nearest neighbours and some compounds at random. Values without a mark were called inactive.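 Rule for the calls: active = percent inhibition above its own plate's cutoff, namely the mean of that plate's compound wells plus 3 SD; inactive = the rest.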
biological target: Muscarinic acetylcholine receptor M1 (Homo sapiens) (UniProt P11229); assay: CHRM1 blockers of acetylcholine calcium response – CHO-K1 cells, Fluo-8 calcium fluorescence, 1536-well, primary screen (AID 588852); conditions: CHO-K1 hM1, Fluo-8 calcium fluorescence, ACh EC80 antagonist; at 3 µM; active compounds read high;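 note: peak over basal fluorescence ratio during 140 s after agonist addition; 0% = ACh EC80 plus DMSO and 100% = DMSO alone without agonist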
Sequence (P11229 whole entry, looked up): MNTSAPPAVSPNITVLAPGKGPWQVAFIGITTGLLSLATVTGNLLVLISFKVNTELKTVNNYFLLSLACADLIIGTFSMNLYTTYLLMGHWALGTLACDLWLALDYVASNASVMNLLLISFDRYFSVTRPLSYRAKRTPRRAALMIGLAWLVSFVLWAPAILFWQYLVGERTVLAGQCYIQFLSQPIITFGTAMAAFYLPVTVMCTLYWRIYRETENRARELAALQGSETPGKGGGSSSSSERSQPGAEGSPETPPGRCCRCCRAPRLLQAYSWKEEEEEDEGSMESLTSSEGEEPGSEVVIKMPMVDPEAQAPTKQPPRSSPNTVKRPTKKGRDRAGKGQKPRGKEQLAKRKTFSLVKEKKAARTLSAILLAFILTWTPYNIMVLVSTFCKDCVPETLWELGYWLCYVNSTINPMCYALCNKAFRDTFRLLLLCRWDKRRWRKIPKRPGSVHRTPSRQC

Row | Compound | inhibition
1 | N#CC1(NC(=O)COC(=O)CSc2ccc(F)cc2)CCCCC1 | -5.4%
2 | O=[N+]([O-])c1ccc(CN2CC(N3CCC(c4ccccc4)CC3)CS2(=O)=O)cc1 (centres undefined) | 7.07%
3 | CC(C)(C)S(=O)N1Cc2cc(C(=O)NCCCN3CCOCC3)nc(-c3cccc(-c4cc5ccccc5o4)c3)c2[C@H]1CCO (some centres undefined) | -16.2%
4 | CC1CN(C(=O)c2ccc3c(c2)OCO3)OC(c2ccccc2)O1 (centres undefined) | 1.63%
5 | Cc1ccc(CN2C(=O)N/C(=C/c3cc(C)n(-c4ccccn4)c3C)C2=O)cc1 | -1.22%
6 | CC1CCC2(CC1)NC(=O)N(CC(=O)NCc1ccco1)C2=O (centres undefined) | 16.7%
7 | c1ccc(Cc2cc[n+](Cc3ccccc3)cc2)cc1 | 37.1% (active)
8 | COc1ccccc1N(CC(=O)Nc1c(C)n(C)n(-c2ccccc2)c1=O)S(=O)(=O)c1ccccc1 | -20.5%
9 | Cc1cc2c(cc1C)N1C(=O)c3cc4ccccc4cc3NC(=O)C1C(=O)N2 (centres undefined) | -27%
10 | CSc1ncccc1C(=O)NCC(c1ccco1)N1CCCCC1 (centres undefined) | 34.8% (active)
11 | Cc1nc(-c2nnc(SCC(=O)Nc3cc(C(F)(F)F)cc(C(F)(F)F)c3)n2C)cs1 | -3.69%
12 | Fc1ccc(CNCc2ccc(Br)cc2)cc1 | -0.53%
13 | Cc1cc(NC(=O)COC(=O)c2ccc(F)c(S(=O)(=O)N3CCOCC3)c2)no1 | -35%
14 | CCNC(=S)N(CCN(CC)CC)Cc1cc2cc3c(cc2[nH]c1=O)OCO3 | -13.5%
15 | Cc1cccc(-n2ncc3c(=O)[nH]c(SCC(=O)Nc4cc(C)on4)nc32)c1 | -7.77%
16 | Cn1c2ccccc2c2c(C(=O)N3CCN(c4ccc(F)cc4)CC3)cn(C3CCCC3)c(=O)c21 | 29.7% (active)
17 | COc1ccc(CC(=O)Nc2ccccc2NC(=O)c2ccco2)cc1OC | -6.85%
18 | COc1ccc(S(=O)(=O)NC(C)C(=O)N2CCCCCC2)cc1 (centres undefined) | -12.2%
19 | COc1ccc(C(CCN(Cc2ccc(OC)c(OC)c2)C(=O)CCl)c2ccccc2)cc1 (centres undefined) | -0.77%
20 | CCN1CCN(c2ccc([N+](=O)[O-])cc2C(=O)c2ccc(Cl)cc2)CC1 | 96.3% (active)
21 | Fc1ccccc1CCNc1nnnn1-c1ccccc1 | -15.4%
22 | CCC(=O)c1ccc(N2CCN(C(=O)c3cc([N+](=O)[O-])ccc3F)CC2)c(F)c1 | 11.9%
23 | Cc1nc2c(OCc3ccc(Cl)cc3Cl)cccn2c1N(C)CC1CC1 | 43.8% (active)

Row | Compound | inhibition
24 | CC(=O)c1ccc(NC(=O)CSc2nc3ccccc3c(=O)n2CCCN2CCOCC2)cc1 | 1.86%
25 | CN1CCC(OC(=O)COc2ccc(Cl)cc2Cl)CC1 | 51.8% (active)
26 | Cc1c(CN2CCC(C)CC2)c(=O)n(-c2ccccc2)n1C | 8.27%
27 | Cn1nccc1C(=O)NC1CCCc2c1cnn2-c1ccc(F)cc1F (centres undefined) | 31.6% (active)
28 | CN(Cc1ccccc1)C(=O)CSc1nc2ccccc2[nH]1 | -5.93%
29 | O=C(CSc1nnc2c(n1)[nH]c1ccccc12)NC1CCCCC1 | -3.99%
30 | COc1ccc(S(=O)(=O)NCCOc2ccccc2)cc1F | -7.76%
31 | Cc1ccc([C@@H]2CC(=O)[C@@H]3CN(S(=O)(=O)c4ccc(C)cc4)[C@H](c4ccccc4F)C[C@@H]3N2S(=O)(=O)c2ccc(Cl)cc2)cc1 | -10%
32 | Cc1ccccc1NC(=S)NC(=O)Cc1ccc(Cl)cc1 | 14.3%
33 | CSc1ccccc1C(=O)Nc1cccc(C(C)=O)c1 | 0.3%
34 | O=C(N=C1SC2CS(=O)(=O)CC2N1c1ccccc1)c1ccccc1 (centres undefined) | -9.89%
35 | CCOC(=O)[C@H]1[C@H]2COc3ccccc3[C@@H]2N2C(=O)CN(Cc3ccccc3)C(=O)[C@@]12C | 7.51%
36 | CCCCOc1ccc(C(C)(O)CCN2CCOCC2)cc1 (centres undefined) | -7.98%
37 | CN(Cc1ccc(F)cc1)C(=O)COc1ccc2ccccc2c1 | 24.7% (active)
38 | COCc1cc(=O)[nH]c(-c2ccc(C(F)(F)F)cc2)n1 | -16.9%
39 | O=C(COc1ccccc1F)Nc1nc(-c2ccccn2)cs1 | -7.13%
40 | Cc1cc2c(cc1C)N(C(=O)CN1C(=O)c3ccccc3C1=O)C(C)(C)c1ssc(=S)c1-2 | 9.39%
41 | O=C(CN1CCN(c2ccccc2O)CC1)NC(=O)NCc1ccccc1 | -3.68%
42 | CN(C)CCOC(=O)C(c1ccccc1)C1(O)CCCC1 (centres undefined) | 99.4% (active)
43 | Nc1nc2cc(Cl)ccc2n1N | -2.44%
44 | CCCCn1nnnc1C(c1cccc(OC)c1OC)N1CCN(C/C=C/c2ccccc2)CC1 (centres undefined) | 34.7%
45 | COc1ccc(C(O)(C2CCCCC2)C(CN2CCCC2)c2ccccc2)cc1 (centres undefined) | 10.3%
46 | COCCCNCCOCCOc1ccc(Cl)cc1Br | -3.69%

Row | Compound | inhibition
47 | Cc1ccc(C)c(N2CCN(C(=O)CCCn3c(=O)c4cccn4c4cccnc43)CC2)c1 | -0.03%
48 | COc1cc(OC)nc(N/N=C(\c2ccccc2)c2ccncc2)n1 | 1.36%
49 | CCOC(=O)/C(N=Nc1cc(C(=O)O)cc(C(=O)O)c1)=C(\O)CCl | -12%
50 | CC(=O)N1c2ccc(S(=O)(=O)N3CCCC(C(=O)Nc4ccc(C)cc4C)C3)cc2CC1C (centres undefined) | -10.3%
51 | CCN1/C(=C\c2ccc3ccccc3[n+]2CC)Sc2cc(C)ccc21 | 59% (active)
52 | Cc1cccc(N2CCN(Cc3c(C)n(C)n(-c4ccccc4)c3=O)CC2)c1C | 12.1%
53 | CC(C)(C)NC(=O)CSC(=Nc1ccccc1F)NC#N | -1.14%
54 | O=C(CSc1nc2ccccc2c(=O)n1CCCO)NC1CC1 | -2.1%
55 | CCc1nc2ccc(C(=O)N3CCN(S(=O)(=O)CC)CC3)cn2c1N(C=O)CCC(C)C | -13.9%
56 | O=C(O/N=C(/c1ccccc1)c1ccncc1)c1ccccc1[N+](=O)[O-] | 0.78%
57 | COc1cc(C(C(=O)NC2CCCC2)N(Cc2ccccc2)C(=O)c2snc(C(N)=O)c2N)ccc1O (centres undefined) | 0.09%
58 | CCCC(=O)N1CCC1(C)C(=O)Nc1ccc(-n2cncn2)cc1 (centres undefined) | -15.8%
59 | CCCCOc1ccc(CON(C(C)=O)C(C)=O)cc1Cl | 6.46%
60 | COc1ccc(-c2cc(C(=O)N(C)Cc3ccccc3)c3ccccc3n2)cc1 | 41% (active)
61 | O=C(CCN1CCN(c2ccccc2)CC1)NNC(=S)Nc1ccccc1 | 17.2%
62 | CC(C)CC(=O)Nc1ccc(Cc2ccncc2)cc1 | -16.9%
63 | COc1cccc(-n2cc3c(c2-c2ccccc2)c(=O)n(C)c(=O)n3C)c1 | 36.7% (active)
64 | Cc1ccc(S(=O)(=O)N2CCN(c3ncnc4ccccc34)CC2)cc1 | 35.8% (active)
65 | CC(=O)Nc1ccc(CN2CCC(Oc3ccc(C(=O)N4CCCC4)cc3)CC2)cc1 | 53.8% (active)
66 | CC12CCC(=O)C=C1CCC1C2C(O)CC2(C)C1CCC2(O)C(O)CO (centres undefined) | -14.1%
67 | O=C(COc1ccccc1)Nc1nonc1NC(=O)COc1ccccc1 | 3.1%
68 | Cc1ccccc1NC(=O)Cc1nc(COC(=O)CNC(=O)c2ccc(Cl)cc2Cl)cs1 | -13%
69 | Cc1cc(C)cc(NC(=O)C(c2ccccc2)N2CCN(CC(=O)N3CCCC3)CC2)c1 (centres undefined) | 3.45%

Row | Compound | inhibition
70 | O=S(=O)(/C=C/c1ccccc1)N1CCNCC1 | -8.17%
71 | COc1ccc(-c2cc(C(=O)N(C)CC(=O)Nc3ccccc3Cl)c3ccccc3n2)cc1OC | 21% (active)
72 | COc1c(C)cc(C(O)c2ncc(-c3cccc(C(F)(F)F)c3)[nH]2)cc1C (centres undefined) | -5.01%
73 | O=C(Nc1ccc2c(c1)OCCO2)C(C1CC1)N1CCC(Cc2ccccc2)CC1 (centres undefined) | 34.6%
74 | COCc1c(C(=O)N/N=C(\C)c2ccncc2)nnn1-c1nonc1N | -10.9%
75 | C[C@@H](CN1CCC[C@H]1CN1C(N)=NC[C@@H]1Cc1ccccc1)N1C[C@@H](Cc2ccccc2)N(CCCC2CCCC2)C1=N | 93.1% (active)
76 | CN(C)CCOc1cccc(Br)c1 | 17.3%
77 | CCOc1ccc(C(=O)Nc2ccc(S(=O)(=O)Nc3cc(C)on3)cc2)cc1 | 0.49%
78 | O=C(COC(=O)c1cc(S(=O)(=O)N2CCOCC2)ccc1F)NC1CC1 | -2.77%
79 | CCOc1ccc(CCNC(=O)COC(=O)C2CCN(S(=O)(=O)c3ccccc3)CC2)cc1OCC | -4.87%
80 | Cn1ccnc1SCC(=O)Nc1ccc2c(c1)OCCO2 | -13.9%
81 | O=C(Nc1nnc([C@H]2C[C@H](O)[C@@H](CO)O2)s1)c1cccc(Cl)c1 | -7.54%
82 | CCCCc1nc(NCc2ccccc2)c(C#N)c2c1CCCC2 | -5.37%
83 | Cc1ccc(NC(=O)CN(C)C(=O)c2cccc(S(=O)(=O)N3CCCC3)c2)cc1 | -6.53%
84 | Cc1sc2ncn(CC(=O)NCCCC(=O)N3CCN(c4ccccc4F)CC3)c(=O)c2c1C | 9.4%
85 | O=c1[nH]c2ccccc2n1C1CCN(CCOc2ccccc2)CC1 | 78.4% (active)
86 | Cc1cccc(C)c1-n1nnnc1C(CCc1ccccc1)N1CCN(C/C=C/c2ccccc2)CC1 (centres undefined) | -27.1%
87 | O=C1c2ccccc2C(c2nc3ccccc3[nH]2)N1c1ccccc1 (centres undefined) | -32.7%
88 | COc1ccccc1NC(=S)N1CCC(NC(=O)C23CC4CC(CC(C4)C2)C3)CC1 | -7.97%
89 | COc1cc(/C=C/C(=O)N2c3ccccc3Sc3ccc(C(F)(F)F)cc32)cc(OC)c1OC | -6.22%
